The target of experiment [1] is Thyroid hormone receptor beta (Homo sapiens) (UniProt P10828). As to the kind of experiment: qHTS assay for small molecule agonists of thyroid hormone receptor beta signaling (AID 588545; calls by dose curve). The essentials: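 Agonist activity was read as beta-lactamase CCF4 fluorescence (405 ex, 460/530 em), scaled between DMSO (0%) and 10 nM T3 (100%), then Hill-fitted for EC50 and efficacy. HEK 293 TR-UAS-bla cells in 2% charcoal/dextran FBS medium were exposed 18 h at 37 C.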
Thyroid hormone receptor beta (Homo sapiens), sequence (P10828 whole entry, looked up): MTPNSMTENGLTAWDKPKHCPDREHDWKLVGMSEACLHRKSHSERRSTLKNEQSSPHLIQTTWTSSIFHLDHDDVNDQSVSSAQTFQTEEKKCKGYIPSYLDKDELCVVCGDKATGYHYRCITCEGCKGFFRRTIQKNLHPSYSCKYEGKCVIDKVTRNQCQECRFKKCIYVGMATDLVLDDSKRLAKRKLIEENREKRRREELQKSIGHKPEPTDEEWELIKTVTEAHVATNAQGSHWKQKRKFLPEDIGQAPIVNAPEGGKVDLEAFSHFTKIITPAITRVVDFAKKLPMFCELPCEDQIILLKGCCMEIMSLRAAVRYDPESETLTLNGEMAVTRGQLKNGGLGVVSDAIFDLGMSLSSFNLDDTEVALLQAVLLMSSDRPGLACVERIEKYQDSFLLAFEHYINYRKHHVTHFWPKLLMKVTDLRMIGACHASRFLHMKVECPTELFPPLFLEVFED
On the technique in general: Quantitative high-throughput screening tests each substance at several concentrations.

A short description of experiment [2]: qHTS assay for small molecule antagonists of retinoid X receptor alpha signaling (AID 588546; active = well fitted inhibition curve with a large enough effect in the signal ratio, with a control signal flat, not every such curve was filed as active; the % refers to the signal ratio;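 note: cells stimulated with 9-cis-retinoic acid as agonist; % is set by controls: 0 for no effect and ±100 for the full control effect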). The conditions noted are these: HEK293T RXRa-UAS-bla, beta-lactamase ratio, antagonist mode; measured here: W530 green channel, cytotoxicity proxy. The essentials: (§1)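 Beta-lactamase reporter inhibition, read as CCF4 fluorescence ratio (ex 405, em 460/530 nm) after 2 h at RT. HEK293T UAS-bla cells, 2500/well, were stimulated with 9-cis-RA at 500 or 100 nM final alongside test compound for 18 h at 37 C.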

In experiment [3] the target is Retinoic acid receptor RXR-alpha (Homo sapiens) (UniProt P19793). The description is as above. The conditions noted are these: HEK293T RXRa-UAS-bla, beta-lactamase ratio, antagonist mode. Summed up:
as §1

Experiment [4] has as its target Voltage-gated inwardly rectifying potassium channel KCNH2 (Homo sapiens) (UniProt Q12809). In words: qHTS Assay for Small Molecule Inhibitors of the Human hERG Channel Activity (AID 588834).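 Note: top concentration of the series differs between compounds; % is set by controls: 0 for no effect and ±100 for the full control effect; lower thallium flux fluorescence means stronger hERG block; nearly all actives have a fitted effect of over 50% in size.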 The essentials: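 U2OS cells transduced with hERG via BacMam (MOI ~100), plated 2000/well, loaded with FluxOR thallium dye, compound ~10 min, then stimulation buffer; fluorescence decrease read kinetically; AC50 from Hill fits.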

For experiment [5], the target named is Luciferin 4-monooxygenase (Photinus pyralis) (UniProt P08659). As to the kind of experiment: Biochemical firefly luciferase enzyme assay for NPC (AID 624030).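 Note: purified P. pyralis luciferase at 10 nM with luciferin and ATP substrate; 0% = DMSO and -100% = full luciferase inhibition by PTC124 control; nearly all actives have a fitted effect of over 70% in size.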 The essentials:
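Purified P. pyralis luciferase at 10 nM in 50 mM Tris Acetate (final), luminescence read within 5 minutes of enzyme addition to compounds. Activity normalised to PTC124 versus DMSO; concentration-response curves classed by r2, magnitude and activity.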

Experiment [6] can be described thus: S16 Schwann cell viability assay (CellTiter-Glo assay) (AID 624031).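 Note: native untransfected S16 rat Schwann cells; cellular ATP luminescence as a viability measure; plate controls were DMSO-treated cells for no effect and cell-free wells for full effect; nearly all actives have a fitted effect of over 70% in size.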 Summed up:
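Cells were seeded at 500-750 per well in phenol red-free DMEM with 10% FBS and left overnight. Compounds or DMSO were pinned in, incubation ran 24 h at 37 °C/5% CO2, then CellTiter-Glo reagent was added and luminescence measured.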
Background: Cellular ATP, detected with luciferase, serves as a proxy for viable cell number.

The nature of experiment [7]: S16 Schwann cell PMP22 intronic element firefly luciferase assay (AID 624032).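 Note: plate controls were DMSO for no effect and PTC124 positive control mean for full effect; nearly all actives have a fitted effect of over 30% in size.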 The essentials:
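Rat S16 Schwann cells stably carrying firefly luciferase driven by a PMP22 intronic element, in 10% FBS, treated 24 h at 37 C. ONE-Glo luminescence normalized to PTC124 control and DMSO (0%); curves classed by r2, magnitude and activity.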

The nature of experiment [8]: S16 Schwann cell PMP22 intronic element beta-lactamase assay (AID 624044; calls by dose curve;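 note: 0% = DMSO and -100% = potassium clavulanate positive control; nearly all actives have a fitted effect of over 15% in size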). The settings on record: S16 rat Schwann cells, PMP22 element beta-lactamase FRET, 24 h; ratio activity, negative = inhibition: at 38.3 µM (top of the series) unless noted. The essentials:
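Rat S16 Schwann cells with beta-Lac driven by a PMP22 intronic element, compound-treated 24 h at 37 °C. LiveBLAzer FRET B/G read: 460 nm normalized to potassium clavulanate vs DMSO; 535 nm FRET as viability; concentration-effect curves classified.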

Experiment [9] can be described thus: qHTS assay for small molecule agonists of the antioxidant response element (ARE) signaling pathway (AID 651741; active = well fitted activation curve with a large enough effect in the signal ratio; the % refers to the signal ratio; note: potency is the fitted concentration of half-maximal effect; for activation: % of control where 0% means no effect). Summed up: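 CellSensor ARE-bla HepG2 cells (2,000/well) carrying ARE-driven beta-lactamase, exposed 16 h at 37 C. LiveBLAzer B/G FRET substrate added for 2 h at room temperature; fluorescence intensity read.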
A short description of experiment [10]: qHTS assay for small molecule activators of the p53 signaling pathway (AID 651743; active = well fitted activation curve with a large enough effect in the signal ratio, not every such curve was filed as active; the % refers to the signal ratio; note: % of control where 0% means no effect). The settings on record: HCT-116 p53RE-bla, beta-lactamase FRET ratio, 16 h; activation: stronger effect = higher value. The essentials:
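p53RE-bla HCT-116 cells carrying a beta-lactamase reporter under p53 response elements were exposed to compounds for 16 hours at 37 C. Reporter activity read as fluorescence after 2 hours at room temperature with LiveBLAzer B/G FRET substrate.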

Experiment [11] is described as follows: qHTS assay for small molecule disruptors of the mitochondrial membrane potential - 1 hr assay (AID 651754; calls by dose curve; note: % is set by controls: 0 for no effect and ±100 for the full control effect; nearly all actives have a fitted effect of over 35% in size). The essentials:
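HepG2, 2,000 cells/well, overnight attachment; cpd or DMSO 1 hr, 37C/5% CO2; Mito-MPS dye 30 min, 37C; fluorescence monomer (490/535) and aggregate (540/590).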

Experiment [12] can be described thus: qHTS assay for small molecule disruptors of the mitochondrial membrane potential - 5 hr assay (AID 651755; calls by dose curve; note: % is set by controls: 0 for no effect and ±100 for the full control effect; nearly all actives have a fitted effect of over 40% in size). The essentials:
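HepG2 cells (2,000/well), attached overnight, exposed to compound 5 hr at 37C, then Mito-MPS dye 30 min. Fluorescence read for monomers (490/535 nm) and aggregates (540/590 nm).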

The target of experiment [13] is Tumor necrosis factor (Homo sapiens) (UniProt P01375). As to the kind of experiment: qHTS assay to identify small molecules that stimulate Tumor Necrosis Factor-alpha (TNF-alpha) secretion (AID 651757; active = well fitted curve in the direction sought with a large enough effect in the signal ratio; the % refers to the signal ratio; note: 0% is about no effect). Summed up: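 Read-out is HTRF, a TR-FRET sandwich of cryptate- and XL665-labeled anti-TNF-alpha antibodies detecting cytokine secreted by THP-1 cells. Cells had been incubated with test compounds at 37 C for 17 hrs beforehand.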
Tumor necrosis factor (Homo sapiens), sequence (P01375 whole entry, looked up): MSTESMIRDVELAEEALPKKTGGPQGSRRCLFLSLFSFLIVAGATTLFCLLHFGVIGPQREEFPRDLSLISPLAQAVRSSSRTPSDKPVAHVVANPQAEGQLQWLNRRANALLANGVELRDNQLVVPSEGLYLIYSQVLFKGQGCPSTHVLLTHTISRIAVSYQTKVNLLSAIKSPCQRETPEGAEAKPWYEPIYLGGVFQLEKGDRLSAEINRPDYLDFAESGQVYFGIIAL

Experiment [14] is described as follows: qHTS assay to identify small molecules that stimulate interleukin-8 (IL-8) secretion (AID 651758; active = well fitted activation curve with a large enough effect in the signal ratio; the % refers to the signal ratio; note: 0% is about no effect). The essentials:
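THP-1 cells (2000/well) exposed to compound 16 h at 37 C; secreted IL-8 then detected by HTRF with cryptate- and XL665-labelled anti-IL-8 antibody pair after 1-3 h at room temperature.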

A short description of experiment [15]: qHTS assay for small molecule activators of the nuclear factor-kappa B (NF-kB) signaling pathway (AID 651749; active = well fitted activation curve with a large enough effect in the signal ratio; the % refers to the signal ratio; note: % of control where 0% means no effect). The settings on record: NF-kB-bla ME-180 cells, beta-lactamase FRET ratio, 16 h; stronger effect = higher value. Summed up:
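NF-kB-bla ME-180 cells carrying a beta-lactamase reporter under an NF-kB response element, 2,000 cells/well, exposed to compound for 16 hr at 37C; FRET-based beta-lactamase fluorescence read-out of pathway activation.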

Records with an inconclusive call do not appear. Calls of active or inactive are those of the source. Unless noted, calls come from the whole dose curve; as a rule, active = well fitted curve in the direction sought with a large enough effect; inconclusive = small, poorly fitted or top-dose-only effect, or another doubt; inactive = no such curve, though single readings can be large; an effect the other way counts as inactive or inconclusive.

Voltage-gated inwardly rectifying potassium channel KCNH2 (Homo sapiens), sequence (Q12809 whole entry, looked up): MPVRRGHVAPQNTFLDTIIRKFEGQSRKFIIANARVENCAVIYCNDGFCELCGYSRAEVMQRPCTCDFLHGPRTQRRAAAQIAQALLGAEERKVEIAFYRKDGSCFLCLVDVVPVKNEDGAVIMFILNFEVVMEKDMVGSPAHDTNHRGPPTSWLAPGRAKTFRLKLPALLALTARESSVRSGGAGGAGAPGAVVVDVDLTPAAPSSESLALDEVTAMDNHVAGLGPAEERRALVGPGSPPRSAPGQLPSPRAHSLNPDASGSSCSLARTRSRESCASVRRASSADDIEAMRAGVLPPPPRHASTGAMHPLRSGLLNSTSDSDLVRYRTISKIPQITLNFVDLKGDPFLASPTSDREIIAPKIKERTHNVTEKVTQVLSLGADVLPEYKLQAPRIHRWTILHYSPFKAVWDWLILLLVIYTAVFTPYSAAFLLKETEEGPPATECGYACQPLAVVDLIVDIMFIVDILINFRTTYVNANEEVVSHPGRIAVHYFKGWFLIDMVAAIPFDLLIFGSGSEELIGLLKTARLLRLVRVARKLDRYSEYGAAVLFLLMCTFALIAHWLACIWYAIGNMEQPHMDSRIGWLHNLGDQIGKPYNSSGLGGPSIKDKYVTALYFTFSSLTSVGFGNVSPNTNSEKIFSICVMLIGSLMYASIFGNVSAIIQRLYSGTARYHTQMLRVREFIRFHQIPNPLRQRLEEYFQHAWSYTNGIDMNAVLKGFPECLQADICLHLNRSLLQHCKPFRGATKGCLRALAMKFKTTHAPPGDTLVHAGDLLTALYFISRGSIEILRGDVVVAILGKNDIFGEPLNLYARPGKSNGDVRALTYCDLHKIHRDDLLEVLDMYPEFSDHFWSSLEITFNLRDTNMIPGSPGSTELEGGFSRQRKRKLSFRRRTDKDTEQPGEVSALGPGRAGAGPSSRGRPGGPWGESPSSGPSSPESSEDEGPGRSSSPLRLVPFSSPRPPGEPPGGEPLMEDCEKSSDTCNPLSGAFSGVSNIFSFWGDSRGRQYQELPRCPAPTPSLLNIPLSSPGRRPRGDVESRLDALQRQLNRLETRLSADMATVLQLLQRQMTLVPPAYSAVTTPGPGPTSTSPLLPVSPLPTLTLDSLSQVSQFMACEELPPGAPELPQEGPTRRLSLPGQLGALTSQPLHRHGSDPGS
Luciferin 4-monooxygenase (Photinus pyralis), sequence (P08659 whole entry, looked up): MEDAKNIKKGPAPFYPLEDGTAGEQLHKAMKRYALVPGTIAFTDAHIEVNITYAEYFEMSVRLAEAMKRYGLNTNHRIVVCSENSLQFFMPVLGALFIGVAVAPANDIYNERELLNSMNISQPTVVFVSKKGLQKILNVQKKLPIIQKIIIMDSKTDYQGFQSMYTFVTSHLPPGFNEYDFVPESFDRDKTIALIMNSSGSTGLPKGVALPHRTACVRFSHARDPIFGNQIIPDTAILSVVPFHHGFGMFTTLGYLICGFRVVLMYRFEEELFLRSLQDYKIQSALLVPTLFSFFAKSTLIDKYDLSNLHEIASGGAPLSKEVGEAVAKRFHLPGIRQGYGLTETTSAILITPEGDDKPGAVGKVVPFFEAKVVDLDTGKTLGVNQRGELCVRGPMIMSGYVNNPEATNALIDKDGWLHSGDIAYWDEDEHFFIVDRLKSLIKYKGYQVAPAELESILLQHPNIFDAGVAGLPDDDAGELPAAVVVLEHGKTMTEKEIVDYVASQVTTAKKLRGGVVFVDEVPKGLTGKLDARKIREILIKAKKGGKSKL
Retinoic acid receptor RXR-alpha (Homo sapiens), sequence (P19793 whole entry, looked up): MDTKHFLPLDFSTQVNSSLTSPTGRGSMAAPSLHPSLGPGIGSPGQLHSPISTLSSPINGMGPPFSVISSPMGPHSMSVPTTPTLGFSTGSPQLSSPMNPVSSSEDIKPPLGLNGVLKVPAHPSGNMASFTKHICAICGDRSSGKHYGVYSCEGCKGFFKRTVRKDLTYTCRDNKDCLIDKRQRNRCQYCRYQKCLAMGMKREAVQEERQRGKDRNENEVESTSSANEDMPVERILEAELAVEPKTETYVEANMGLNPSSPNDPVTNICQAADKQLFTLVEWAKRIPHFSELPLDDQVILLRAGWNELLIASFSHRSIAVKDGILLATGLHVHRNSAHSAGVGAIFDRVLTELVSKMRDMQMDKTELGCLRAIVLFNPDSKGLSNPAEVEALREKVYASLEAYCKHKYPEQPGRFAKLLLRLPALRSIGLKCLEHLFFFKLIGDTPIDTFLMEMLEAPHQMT

`CC1=CCC2CC1C2(C)C` (centres undefined): the outcome in experiment [1] was inactive. Also, the max response in experiment [2] was -2.11%; in experiment [3] it was 2.29% (inactive). In addition, the Potency entry in experiment [4], in [5], in experiment [6], in experiment [7], in experiment [9] and in [11] was “inactive” in each case. Besides, the Potency result in experiment [12], in [13] and in experiment [14] was “inactive” throughout. In addition, the ratio activity, negative = inhibition in experiment [8] was 2.01% (inactive). Further, the activation in experiment [10] is -1.57% (inactive).
Turning to `[O-][N+](=Nc1ccccc1)c1ccccc1`, the call in experiment [1] was inactive. Moreover, the max response is -0.56% in experiment [2] and 1.34% (inactive) in experiment [3]. For the same compound, the Potency result in experiment [6], in [11], in [12] and in [13] was “inactive” throughout. Further, the ratio activity, negative = inhibition in experiment [8] was 3.38% (inactive). Moreover, the activation in experiment [10] was 1.25% (inactive).
Turning to `CC(C)CCC[C@@H](C)[C@H]1CC[C@H]2[C@@H]3CC=C4C[C@@H](O)CC[C@]4(C)[C@H]3CC[C@]12C`, the compound was classed as inactive in experiment [1]. For the same compound, the figures for the max response in [2] and in experiment [3] were 11.8% and -19.4% (inactive), respectively. Also, the Potency result in experiment [4], in experiment [5], in experiment [6] and in [7] was “inactive” throughout. For the same compound, the ratio activity, negative = inhibition in experiment [8] is 7.26% (inactive). For the same compound, the Potency in [9] is 54.5 µM (active). In addition, the activation was -0.872% (inactive) in experiment [10] and 0.0919% (inactive) in experiment [15].
As to `NCCO/C=C/[C@H](N)C(=O)O`, in experiment [1], the call was inactive. Also, the max response is -8.31% in [2] and -9.4% (inactive) in experiment [3]. Moreover, the Potency result in experiment [4], in experiment [5], in experiment [6], in experiment [7] and in experiment [9] was “inactive” in each case. The ratio activity, negative = inhibition in experiment [8] is 0.236% (inactive). The activation in experiment [10] is 7.75% (inactive).
As for `C/C=C/C=C/C(=O)O`, in [1], the compound was called inactive. In addition, the max response in experiment [2] was -4.17%; in [3] it was 25.3% (inactive). Besides, the Potency result in experiment [5], in [6], in experiment [7], in experiment [13] and in experiment [14] was “inactive” throughout.
On to `O.O.O.O.O.O.O.O=S(=O)([O-])[O-].[Co+2]`, for which the compound was called inactive in experiment [1]. Further, the max response in [2] is -11.7%; in [3], 6.5% (inactive). The Potency result in experiment [4], in experiment [5], in experiment [6], in experiment [7], in experiment [11] and in experiment [12] was “inactive” each time. The ratio activity, negative = inhibition in experiment [8] was -3.44% (inactive).
As to `CCCCC(CC)COS(=O)(=O)O` (centres undefined), in [1], the result was inactive. The max response is -15.9% in [2] and 7.69% (inactive) in experiment [3]. The Potency result in experiment [4], in [5], in [6] and in [7] was “inactive” throughout.
As to `C[C@H](CCC(=O)O)[C@H]1CC[C@H]2[C@@H]3CC[C@@H]4C[C@H](O)CC[C@]4(C)[C@H]3C[C@H](O)[C@]12C`, in [1], the result was inactive. Also, the Potency entry in experiment [4], in experiment [6], in [7], in experiment [11], in [12] and in [13] was “inactive” in each case. In [8], the ratio activity, negative = inhibition was 1.95% (inactive). In addition, in [9], the Potency was 66.8 µM (active). In experiment [10], the activation is -2.17% (inactive).
